Results: PubChem BioAssay AID1159580 (chemical genetic matrix, 2015)
Screen size: about 5,500 compounds; about 2,000 (36%) were called active. Roughly 18% stayed inconclusive and do not appear here. Cut-off read from the data, not from the text of the source: active = normalized growth mostly below about 0.91 (no sharp cut-off); inconclusive = no clear call, values can overlap the other calls; inactive = mostly above about 0.92. This is one part of the list.

Assay: chemical genetic growth profiling, strain panel (AID 1159580);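 note: tested at 20 µM; growth read once vehicle control cultures reached saturation at 30 °C; 1 = growth at the plate median or of vehicle wells; lower values mean less growth of the strain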
Conditions: growth OD

Measured: normalized growth

COc1ccc(C(CN(C)C)C2(O)CCCCC2)cc1 (stereo unspecified)
inactive: S. cerevisiae deletion strains, locus YKL009W, strain mrt4, stronger effect = lower value 0.978 | S. cerevisiae deletion strains, locus YKL068W, stronger effect = lower value 0.996 | S. cerevisiae deletion strains, locus YKL085W, strain MDH1 (second series), stronger effect = lower value 0.994 | S. cerevisiae deletion strains, locus YKL085W, strain MDH1, stronger effect = lower value 0.994 | S. cerevisiae deletion strains, locus YKL160W, strain elf1, stronger effect = lower value 0.97 | S. cerevisiae deletion strains, locus YKL190W, strain CNB1, stronger effect = lower value 1 | S. cerevisiae deletion strains, locus YKR001C, strain vps1, stronger effect = lower value 0.977 | S. cerevisiae deletion strains, locus YKR026C, strain gcn3, stronger effect = lower value 0.994 | S. cerevisiae deletion strains, locus YKR091W, strain srl3, stronger effect = lower value 0.969 | S. cerevisiae deletion strains, locus YLL001W, strain dnm1, stronger effect = lower value 0.981 | S. cerevisiae deletion strains, locus YLL026W, stronger effect = lower value 0.997 | S. cerevisiae deletion strains, locus YLL041C, strain sdh2, stronger effect = lower value 0.979 | S. cerevisiae deletion strains, locus YLR027C, strain aat2, stronger effect = lower value 0.989 | S. cerevisiae deletion strains, locus YLR039C, strain RIC1, stronger effect = lower value 1.05 | S. cerevisiae deletion strains, locus YLR058C, strain SHM2, stronger effect = lower value 1.01 | S. cerevisiae deletion strains, locus YLR102C, strain apc9, stronger effect = lower value 0.989 | S. cerevisiae deletion strains, locus YLR113W, strain HOG1, stronger effect = lower value 1.04 | S. cerevisiae deletion strains, locus YLR221C, strain rsa3, stronger effect = lower value 1.01 | S. cerevisiae deletion strains, locus YLR258W, strain gsy2, stronger effect = lower value 0.978 | S. cerevisiae deletion strains, locus YLR262C, strain YPT6 (second series), stronger effect = lower value 0.966 | S. cerevisiae deletion strains, locus YLR262C, strain YPT6, stronger effect = lower value 1.03 | S. cerevisiae deletion strains, locus YLR268W, strain sec22, stronger effect = lower value 0.981 | S. cerevisiae deletion strains, locus YLR320W, strain mms22, stronger effect = lower value 1.02 | S. cerevisiae deletion strains, locus YLR330W, strain CHS5, stronger effect = lower value 1.01 | S. cerevisiae deletion strains, locus YLR342W, strain FKS1 (second series), stronger effect = lower value 1.03 | S. cerevisiae deletion strains, locus YLR342W, strain FKS1, stronger effect = lower value 0.976 | S. cerevisiae deletion strains, locus YLR357W, strain rsc2, stronger effect = lower value 0.936 | S. cerevisiae deletion strains, locus YLR370C, strain arc18, stronger effect = lower value 0.989 | S. cerevisiae deletion strains, locus YLR371W, strain rom2, stronger effect = lower value 0.985 | S. cerevisiae deletion strains, locus YLR384C, strain iki3, stronger effect = lower value 0.996 | S. cerevisiae deletion strains, locus YLR418C, strain cdc73, stronger effect = lower value 0.96 | S. cerevisiae deletion strains, locus YML016C, strain PPZ1, stronger effect = lower value 1.01 | S. cerevisiae deletion strains, locus YML032C, strain rad52, stronger effect = lower value 0.991 | S. cerevisiae deletion strains, locus YML120C, strain ndi1, stronger effect = lower value 1 | S. cerevisiae deletion strains, locus YML124C, strain tub3, stronger effect = lower value 0.989 | S. cerevisiae deletion strains, locus YMR058W, strain fet3, stronger effect = lower value 0.989 | S. cerevisiae deletion strains, locus YMR078C, strain ctf18, stronger effect = lower value 0.993 | S. cerevisiae deletion strains, locus YMR125W, strain sto1, stronger effect = lower value 0.919 | S. cerevisiae deletion strains, locus YMR129W, stronger effect = lower value 0.993 | S. cerevisiae deletion strains, locus YMR205C, strain PFK2, stronger effect = lower value 0.998 | S. cerevisiae deletion strains, locus YMR223W, strain ubp8, stronger effect = lower value 0.99 | S. cerevisiae deletion strains, locus YMR231W, strain pep5, stronger effect = lower value 0.978 | S. cerevisiae deletion strains, locus YMR263W, strain SAP30, stronger effect = lower value 1.01 | S. cerevisiae deletion strains, locus YMR307W, strain GAS1, stronger effect = lower value 1 | S. cerevisiae deletion strains, locus YNL067W, strain RPL9B, stronger effect = lower value 0.991 | S. cerevisiae deletion strains, locus YNL071W, strain lat1, stronger effect = lower value 1 | S. cerevisiae deletion strains, locus YNL128W, strain TEP1, stronger effect = lower value 1.01 | S. cerevisiae deletion strains, locus YNL153C, strain GIM3, stronger effect = lower value 1.01 | S. cerevisiae deletion strains, locus YNL183C, strain NPR1, stronger effect = lower value 0.969 | S. cerevisiae deletion strains, locus YNL209W, strain ssb2, stronger effect = lower value 0.981 | S. cerevisiae deletion strains, locus YNL233W, strain BNI4, stronger effect = lower value 1.02 | S. cerevisiae deletion strains, locus YNL248C, strain rpa49, stronger effect = lower value 0.925 | S. cerevisiae deletion strains, locus YNL250W, strain rad50, stronger effect = lower value 0.993 | S. cerevisiae deletion strains, locus YNL271C, strain bni1, stronger effect = lower value 0.987 | S. cerevisiae deletion strains, locus YNL298W, strain CLA4, stronger effect = lower value 0.991 | S. cerevisiae deletion strains, locus YNL307C, strain MCK1, stronger effect = lower value 0.981 | S. cerevisiae deletion strains, locus YNL322C, strain KRE1 (second series), stronger effect = lower value 0.965 | S. cerevisiae deletion strains, locus YNL322C, strain KRE1, stronger effect = lower value 1.01 | S. cerevisiae deletion strains, locus YNR049C, strain mso1, stronger effect = lower value 0.982 | S. cerevisiae deletion strains, locus YNR052C, strain pop2, stronger effect = lower value 0.998 | S. cerevisiae deletion strains, locus YOL006C, strain TOP1, stronger effect = lower value 1.04 | S. cerevisiae deletion strains, locus YOL012C, strain htz1 0.805 | S. cerevisiae deletion strains, locus YOL147C, strain pex11, stronger effect = lower value 0.984 | S. cerevisiae deletion strains, locus YOR001W, strain rrp6, stronger effect = lower value 1.01 | S. cerevisiae deletion strains, locus YOR061W, strain CKA2, stronger effect = lower value 1.01 | S. cerevisiae deletion strains, locus YOR069W, strain VPS5, stronger effect = lower value 0.995 | S. cerevisiae deletion strains, locus YOR070C, strain gyp1, stronger effect = lower value 0.986 | S. cerevisiae deletion strains, locus YOR080W, strain dia2, stronger effect = lower value 0.973 | S. cerevisiae deletion strains, locus YOR083W, strain WHI5, stronger effect = lower value 0.932 | S. cerevisiae deletion strains, locus YOR106W, strain vam3, stronger effect = lower value 0.967 | S. cerevisiae deletion strains, locus YOR136W, strain idh2, stronger effect = lower value 0.986 | S. cerevisiae deletion strains, locus YOR144C, strain elg1, stronger effect = lower value 0.998 | S. cerevisiae deletion strains, locus YOR184W, strain ser1, stronger effect = lower value 1 | S. cerevisiae deletion strains, locus YOR231W, strain MKK1, stronger effect = lower value 1.01 | S. cerevisiae deletion strains, locus YOR265W, strain rbl2, stronger effect = lower value 0.989 | S. cerevisiae deletion strains, locus YOR270C, strain vph1, stronger effect = lower value 0.945 | S. cerevisiae deletion strains, locus YOR290C, strain snf2, stronger effect = lower value 0.974 | S. cerevisiae deletion strains, locus YOR316C, strain cot1, stronger effect = lower value 0.999 | S. cerevisiae deletion strains, locus YPL051W, strain arl3, stronger effect = lower value 0.994 | S. cerevisiae deletion strains, locus YPL055C, strain LGE1, stronger effect = lower value 1.03 | S. cerevisiae deletion strains, locus YPL078C, strain atp4, stronger effect = lower value 0.969 | S. cerevisiae deletion strains, locus YPL106C, strain sse1, stronger effect = lower value 0.977 | S. cerevisiae deletion strains, locus YPL240C, strain hsp82, stronger effect = lower value 0.996 | S. cerevisiae deletion strains, locus YPL241C, strain CIN2, stronger effect = lower value 1 | S. cerevisiae deletion strains, locus YPL256C, strain CLN2, stronger effect = lower value 0.992 | S. cerevisiae deletion strains, locus YPR119W, strain clb2, stronger effect = lower value 0.993 | S. cerevisiae deletion strains, locus YPR141C, strain kar3, stronger effect = lower value 0.991 | S. cerevisiae deletion strains, locus YPR163C, strain tif3, stronger effect = lower value 0.984 | S. cerevisiae deletion strains, locus YPR167C, strain met16, stronger effect = lower value 0.989 | S. cerevisiae deletion strains, strain wtn01, stronger effect = lower value 0.983 | S. cerevisiae strains, strain wild type, stronger effect = lower value 1
